For 20 compounds, growth results are on record in PubChem BioAssay (NCI).

The panel holds about 83,000 compounds, 20% with a hit somewhere; the sample as a whole holds those more often.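 Results are percent growth after 48 hours of single-concentration exposure. 100 means growth as in untreated cells, lower positive values show inhibition; negative values down to -100 show cell death.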 Unmarked numbers belong to inactive results. Activity calls are given as the source filed them. Rule for the calls: active = growth percent below 10; inactive = the rest.

Among the test systems are T-47D breast; MDA-MB-435 melanoma; SW-620 colon; MCF7 breast; HCT-116 colon; HCC-2998 colon; KM12 colon.
Assay in all cases: NCI-60 one-dose screen, 48 h (100 = growth as untreated, 0 = no growth, -100 = all killed)
Conditions in all cases: 10 µM unless noted

For the compound `CC1Cc2c(Cl)ncnc2N(C)c2ccc(Cl)cc21` (stereo unspecified), the growth in the test with T-47D breast is 2.19% (active); in the test on MDA-MB-435 melanoma, 3.3% (active); in the test on SW-620 colon, 6.73% (active); in the test with MCF7 breast, 7.64% (active); with HCT-116 colon, 7.96% (active); in the test with HCC-2998 colon, 36.9%. In addition, in the test with KM12 colon, the growth was 10.1%.

For `COc1ccc(C(=O)c2nccc3cc(OC)c(OC)cc23)cc1OC`, the growth in the test with T-47D breast is 79.4%; with MDA-MB-435 melanoma, 119%; in the test on SW-620 colon, 96%; in the test with MCF7 breast it was 93.2%; in the test on HCT-116 colon it was 92.9%; in the test with KM12 colon it was 104%.

`CC1Cc2c(Cl)ncnc2N(C)c2ccccc21` (stereo unspecified): the growth was 42.5% in the test on T-47D breast; 14.9% with MDA-MB-435 melanoma; 14% in the test with SW-620 colon; 14.1% in the test on MCF7 breast; 12.9% in the test on HCT-116 colon; 34.5% with HCC-2998 colon. In the test with KM12 colon, the growth is 11.3%.

Regarding `Cc1cccc(/C=C2\N=C(c3ccccc3)N(c3ccc(S(N)(=O)=O)cc3)C2=O)c1`, the growth in the test on T-47D breast was 85.2%; in the test on MDA-MB-435 melanoma, 92.3%; with SW-620 colon, 104%; in the test on MCF7 breast it was 82.1%; in the test on HCT-116 colon, 83.9%; with KM12 colon it was 98.1%.

Consider `CSc1nc(N)c(N=Nc2ccc(S(=O)(=O)Nc3nnc(C)s3)cc2)c(=O)[nH]1`, for which the growth in the test on T-47D breast is 112%; with MDA-MB-435 melanoma it was 128%; in the test on SW-620 colon, 93.4%; with MCF7 breast it was 100%; with HCT-116 colon, 109%; with HCC-2998 colon it was 117%. Besides, the growth with KM12 colon is 98.6%.

As for `Nc1nc(Cl)c2ncn(Cc3cc4c(cc3I)OCO4)c2n1`, the growth with T-47D breast is 30.9%; with MDA-MB-435 melanoma, 34.6%; in the test with SW-620 colon it was 18.3%; in the test with MCF7 breast, 18.9%; with HCT-116 colon it was 16.7%; in the test on KM12 colon, 9.48% (active).

With `C=CC1=C(C)C2=NC1=CC1=NC(=CC3=C(C)C4=C(O)C(C(=O)O)C(=C5NC(=C2)C(C)C5CCC(=O)O)C4=N3)C(CC)=C1C` (stereo unspecified), the growth was 123% in the test on T-47D breast; 120% in the test with MDA-MB-435 melanoma; 104% with SW-620 colon; 113% in the test on MCF7 breast; 101% in the test on HCT-116 colon; 109% with HCC-2998 colon. For the same compound, the growth in the test with KM12 colon is 105%.

Regarding `O=C(OCc1ccc2c(Cl)cc(Cl)c(O)c2n1)N1CCNCC1`, the growth in the test with T-47D breast is 29.9%; with MDA-MB-435 melanoma, 48.9%; in the test on SW-620 colon it was 26.2%; with HCT-116 colon, 27.5%; in the test with HCC-2998 colon it was 60.2%; in the test on KM12 colon, 31.5%.

On to `O=C(CCNCc1ccccc1)c1ccccc1`, for which the growth with T-47D breast is 104%; with MDA-MB-435 melanoma, 109%; with SW-620 colon, 109%; in the test with HCT-116 colon, 106%; in the test on HCC-2998 colon, 107%; with KM12 colon it was 96.7%.

Regarding `O=C(CCN1CCCCC1)c1ccc2ccccc2c1`, the growth in the test with T-47D breast is 91%; with MDA-MB-435 melanoma, 110%; in the test on SW-620 colon, 107%; with MCF7 breast it was 87.8%; in the test on HCT-116 colon it was 103%; with HCC-2998 colon, 109%. Further, the growth in the test with KM12 colon was 102%.

As for `CCN(CC)c1ccc(/C=C/C=C2\NC(=O)NC2=O)cc1`, the growth in the test on T-47D breast was 31.9%; in the test on MDA-MB-435 melanoma, -5.48% (active); in the test with SW-620 colon it was 31.2%; in the test on MCF7 breast it was 20.4%; in the test on HCT-116 colon it was 10.1%; with KM12 colon it was 32.4%.

Consider `Oc1ccc(N=Nc2nccs2)c(O)c1`, for which the growth in the test on T-47D breast was 58.1%; with MDA-MB-435 melanoma, 64.4%; in the test with SW-620 colon, 41.3%; in the test with MCF7 breast it was 57.1%; in the test on HCT-116 colon it was 5.98% (active); in the test with KM12 colon, 51.7%.

Regarding `COc1cc(NCc2ccccc2O)c2ncccc2c1`, the growth in the test with T-47D breast is 90.4%; in the test with MDA-MB-435 melanoma it was 103%; in the test on SW-620 colon it was 102%; in the test with HCT-116 colon, 64%; in the test on HCC-2998 colon it was 108%; with KM12 colon, 103%.

With `Cn1cc(-c2noc(-c3cn(C)c4ncccc34)n2)c2cc(Cl)ccc21`, the growth in the test on T-47D breast was 54.2%; in the test on MDA-MB-435 melanoma, 87%; in the test on SW-620 colon it was 89%; with MCF7 breast, 62.1%; in the test with HCT-116 colon, 94.1%; in the test on KM12 colon, 103%.

Consider `NNC(=O)c1ccc(C(=O)NN)cc1`, for which the growth in the test with T-47D breast is 133%; in the test with MDA-MB-435 melanoma, 106%; in the test with SW-620 colon, 99.2%; in the test on MCF7 breast it was 106%; in the test with HCT-116 colon, 108%; in the test on HCC-2998 colon it was 100%. In addition, the growth in the test on KM12 colon was 107%.

In the case of `CCOC(=O)/C(C#N)=C(\C)CCc1ccccc1`, the growth was 98.9% with T-47D breast; 110% in the test on MDA-MB-435 melanoma; 103% in the test with SW-620 colon; 91.9% in the test on MCF7 breast; 87.7% in the test on HCT-116 colon; 113% with KM12 colon.

`OC(c1ccc(Cl)cc1)(c1ccc(Cl)cc1)C(O)(c1ccc(Cl)cc1)c1ccc(Cl)cc1`: the growth with T-47D breast is 32.9%; with MDA-MB-435 melanoma, 29.3%; in the test with SW-620 colon, 44.4%; with MCF7 breast, 49.7%; in the test with HCT-116 colon it was 7.19% (active); in the test on KM12 colon, 24.2%.

As to `O=C1NC(=O)C(Cc2ccc(OCc3ccc(-c4cc(F)c(F)c(F)c4)cc3)cc2)S1` (stereo unspecified), the growth in the test with T-47D breast is 57.6%; in the test with MDA-MB-435 melanoma, 99%; with SW-620 colon, 95.2%; with HCT-116 colon it was 83.9%; with HCC-2998 colon, 97.3%; with KM12 colon it was 81.9%.

Turning to `O=C(O)c1cn(C2CC2)c2cc(N3CCN(Cc4cc(Cl)ccc4O)CC3)c(F)cc2c1=O`, the growth in the test with T-47D breast is 67.4%; in the test on MDA-MB-435 melanoma, 74.2%; in the test on SW-620 colon, 83.6%; with HCT-116 colon it was 72.3%; in the test on HCC-2998 colon, 82.4%; in the test on KM12 colon, 62.5%.

`O=C(Nc1cc(F)cc2cccnc12)c1cnc(N2CCNCC2)cn1`: the growth in the test on T-47D breast was 18%; in the test on MDA-MB-435 melanoma, 77.3%; in the test on SW-620 colon, 40.9%; in the test on HCT-116 colon it was 11%; in the test on HCC-2998 colon, 85.6%; in the test on KM12 colon, 81.2%.
